Data as given in the supplement of paper PMC7366291.
Structures can show the parent of a compound that is named as a salt. ± gives the standard deviation or the standard deviation of the averaged measurements.

Assays:
Details in all cases: 25 µM; exposure: 24-48 hpf
[1] = test system: Danio rerio Tg(wt1b:EGFP) embryo, pronephros; experiment: glomerular separation, fold change vs DMSO control; higher = glomeruli further apart (abnormal)
How it was run: (§1)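 Every feature is expressed as a fold change relative to the averaged DMSO-treated embryos of the same day. The exposure ran from 24 to 48 hpf at 28.5°C, with dechorionated Tg(wt1b:EGFP) zebrafish embryos in HEPES-buffered E3 containing 0.003% PTU, 0.5% DMSO and 25 μM compound. Dorsal pronephros images taken in agarose-filled 96-well plates were reduced to maximum projections, on which 16 reference points were set by hand in Fiji for a macro to compute distances and angles. Values more than 2 SD from the feature mean were not used.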

[2] = test system: Danio rerio Tg(wt1b:EGFP) embryo, pronephros; experiment: glomerular width (mean of left and right), fold change vs DMSO control; higher = wider glomerulus
How it was run: as §1

[3] = test system: Danio rerio Tg(wt1b:EGFP) embryo, pronephros; experiment: fraction of imaged embryos annotated as normal kidney; higher = less nephrotoxic; extreme values may be limits of the assay
How it was run: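 Dechorionated Tg(wt1b:EGFP) zebrafish embryos were incubated with 25 μM compound in 0.5% DMSO, 5 mM HEPES-buffered E3 and 0.003% PTU from 24 to 48 hpf at 28.5°C. Pronephroi were then imaged by widefield fluorescence, and the fraction of embryos per treatment assigned by hand to the normal-kidney category is given.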

[4] = test system: Danio rerio Tg(wt1b:EGFP) embryo, pronephros; experiment: pronephric angle neck segment to proximal convoluted tubule (mean of left and right), fold change vs DMSO control; higher = larger pronephric angle
How it was run: as §1

Compound | glomerular separation [1] | glomerular width [2] | fraction of imaged embryos annotated as normal kidney [3] | pronephric angle neck segment [4]
CC(=O)OCC(=O)[C@@]1(O)CC[C@H]2[C@@H]3CCC4=CC(=O)C=C[C@]4(C)[C@@]3(F)[C@@H](O)C[C@@]21C [Isoflupredone acetate] | 1.22 ± 0.63 | 1.21 ± 0.017 | 0.583 | 1.014 ± 0.0048
O=C(Nc1cccc2c(=O)cc(-c3nnn[nH]3)oc12)c1ccc(OCCCCc2ccccc2)cc1 [Pranlukast] | 1.04 ± 0.37 | 1.01 ± 0.019 | 0.833 | 1.01 ± 0.041
CC(=O)N(O)CCCCCNC(=O)CCC(=O)N(O)CCCCCNC(=O)CCC(=O)N(O)CCCCCN [Deferoxamine mesylate] | 0.888 ± 0.3 | 1.02 ± 0.042 | 0.917 | 1.01 ± 0.018
O=P(O)(O)C(O)(Cc1cccnc1)P(=O)(O)O [Risedronic acid monohydrate] | 0.755 ± 0.35 | 1.04 ± 0.032 | 0.833 | 0.975 ± 0.027
COc1cnc(NS(=O)(=O)c2ccc(N)cc2)nc1 [Sulfameter] | 0.925 ± 0.34 | 1.01 ± 0.021 | 0.833 | 0.9915 ± 0.0018
CC(C)COCC(CN(Cc1ccccc1)c1ccccc1)N1CCCC1 (stereo not given) [Bepridil hydrochloride] | 0.94 ± 0.41 | 1.03 ± 0.03 | 0.818 | 0.993 ± 0.033
O=C(NCCO[N+](=O)[O-])c1cccnc1 [Nicorandil] | 1.05 ± 0.44 | 0.989 ± 0.083 | 0.917 | 0.9232 ± 0.008
O=C(CCCN1CCC(O)(c2ccc(Br)cc2)CC1)c1ccc(F)cc1 [Bromperidol] | 0.878 ± 0.23 | 1.03 ± 0.076 | 1 | 0.974 ± 0.038
CCn1cc(C(=O)O)c(=O)c2cc(F)c(N3CCNCC3)cc21 [Norfloxacin] | 0.828 ± 0.22 | 1.05 ± 0.037 | 1 | 0.9433 ± 0.0086
CO/N=C(\C(=O)N[C@@H]1C(=O)N2C(C(=O)O)=C(COC(N)=O)CS[C@H]12)c1ccco1 [Cefuroxime sodium salt] | 1.05 ± 0.35 | 0.997 ± 0.025 | 1 | 0.985 ± 0.025
